# Results taken from PubChem BioAssay.
# Unmarked numbers belong to inactive results. The list shows a part of the results. Calls of active or inactive are those of the source.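 Rule for the calls, unless noted: active = mean inhibition above 46.68%, the untreated control wells mean plus 3 SD; inactive = the rest.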
# Columns and labels:
# [1] = biological target: Nuclear receptor coactivator 1 (Homo sapiens) (UniProt Q15788); assay: SRC1 coactivator transcriptional activity inhibitors, confirmation, cell-based, luminescence, quadruplicate (AID 588820); conditions: HEK293 GAL4-SRC1 luciferase reporter, at 3.6 µM, stronger effect = higher value;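 note: 0% = DMSO wells and 100% = gossypol 36 µM treated wells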
# Nuclear receptor coactivator 1 (Homo sapiens), sequence (Q15788 whole entry, looked up, the tested form may be a part): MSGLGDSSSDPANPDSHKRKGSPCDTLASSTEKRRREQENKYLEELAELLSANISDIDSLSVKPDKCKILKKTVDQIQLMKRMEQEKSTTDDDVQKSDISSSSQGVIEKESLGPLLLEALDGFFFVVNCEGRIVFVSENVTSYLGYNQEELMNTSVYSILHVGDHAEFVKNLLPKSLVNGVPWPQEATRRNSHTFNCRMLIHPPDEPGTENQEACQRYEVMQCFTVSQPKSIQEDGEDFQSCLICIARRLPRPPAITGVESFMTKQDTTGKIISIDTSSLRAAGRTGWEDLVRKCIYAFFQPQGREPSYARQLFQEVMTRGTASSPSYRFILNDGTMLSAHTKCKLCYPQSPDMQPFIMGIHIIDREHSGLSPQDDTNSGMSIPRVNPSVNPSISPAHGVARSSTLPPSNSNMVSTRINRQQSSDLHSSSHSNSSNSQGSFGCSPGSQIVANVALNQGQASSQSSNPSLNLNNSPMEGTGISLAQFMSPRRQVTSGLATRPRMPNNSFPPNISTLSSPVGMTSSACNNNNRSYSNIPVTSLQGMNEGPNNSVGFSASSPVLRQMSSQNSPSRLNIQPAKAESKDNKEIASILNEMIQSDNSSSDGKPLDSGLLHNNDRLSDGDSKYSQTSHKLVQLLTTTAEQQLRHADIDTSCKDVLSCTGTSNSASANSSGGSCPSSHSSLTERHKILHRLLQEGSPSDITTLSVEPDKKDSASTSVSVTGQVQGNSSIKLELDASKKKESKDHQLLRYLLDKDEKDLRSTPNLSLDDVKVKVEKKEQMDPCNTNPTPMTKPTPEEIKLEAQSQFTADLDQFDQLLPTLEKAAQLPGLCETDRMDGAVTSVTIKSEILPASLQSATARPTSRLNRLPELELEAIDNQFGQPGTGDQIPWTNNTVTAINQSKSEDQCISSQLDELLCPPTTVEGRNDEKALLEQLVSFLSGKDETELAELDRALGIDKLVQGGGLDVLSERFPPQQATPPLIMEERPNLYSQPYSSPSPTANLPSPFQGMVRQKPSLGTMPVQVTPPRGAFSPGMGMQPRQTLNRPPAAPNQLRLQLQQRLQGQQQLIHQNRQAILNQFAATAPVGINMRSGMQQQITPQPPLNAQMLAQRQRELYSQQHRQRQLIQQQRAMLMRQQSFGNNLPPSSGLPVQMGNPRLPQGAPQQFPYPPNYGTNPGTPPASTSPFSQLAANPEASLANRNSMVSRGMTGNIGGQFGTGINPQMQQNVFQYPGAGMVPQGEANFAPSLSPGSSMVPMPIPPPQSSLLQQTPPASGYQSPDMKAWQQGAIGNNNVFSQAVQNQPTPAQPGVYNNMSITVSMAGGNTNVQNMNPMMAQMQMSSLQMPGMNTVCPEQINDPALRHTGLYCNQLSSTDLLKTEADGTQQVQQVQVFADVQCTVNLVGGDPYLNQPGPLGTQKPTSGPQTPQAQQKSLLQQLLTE
# [2] = VP16 transactivation inhibitors, counter-screen for SRC1 inhibitor project, cell-based, luminescence, high throughput (AID 588824; in the data active = inhibition above about 25%); conditions: cell-based VP16 transactivation luciferase luminescence; at 3.6 µM; stronger effect = higher value
# [3] = biological target: Nuclear receptor coactivator 3 (Homo sapiens) (UniProt Q9Y6Q9); assay: SRC3 coactivator transcriptional activity inhibitors, confirmation, cell-based, luminescence, quadruplicate (AID 588792;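 active = mean inhibition over 43.08%, the solvent-only control mean plus 3 SD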;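 note: 0% = DMSO treated cells and 100% = gossypol at 36 µM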); conditions: HEK293 GAL4-SRC3 luciferase reporter, at 3.6 µM, stronger effect = higher value
# Nuclear receptor coactivator 3 (Homo sapiens), sequence (Q9Y6Q9 whole entry, looked up, the tested form may be a part): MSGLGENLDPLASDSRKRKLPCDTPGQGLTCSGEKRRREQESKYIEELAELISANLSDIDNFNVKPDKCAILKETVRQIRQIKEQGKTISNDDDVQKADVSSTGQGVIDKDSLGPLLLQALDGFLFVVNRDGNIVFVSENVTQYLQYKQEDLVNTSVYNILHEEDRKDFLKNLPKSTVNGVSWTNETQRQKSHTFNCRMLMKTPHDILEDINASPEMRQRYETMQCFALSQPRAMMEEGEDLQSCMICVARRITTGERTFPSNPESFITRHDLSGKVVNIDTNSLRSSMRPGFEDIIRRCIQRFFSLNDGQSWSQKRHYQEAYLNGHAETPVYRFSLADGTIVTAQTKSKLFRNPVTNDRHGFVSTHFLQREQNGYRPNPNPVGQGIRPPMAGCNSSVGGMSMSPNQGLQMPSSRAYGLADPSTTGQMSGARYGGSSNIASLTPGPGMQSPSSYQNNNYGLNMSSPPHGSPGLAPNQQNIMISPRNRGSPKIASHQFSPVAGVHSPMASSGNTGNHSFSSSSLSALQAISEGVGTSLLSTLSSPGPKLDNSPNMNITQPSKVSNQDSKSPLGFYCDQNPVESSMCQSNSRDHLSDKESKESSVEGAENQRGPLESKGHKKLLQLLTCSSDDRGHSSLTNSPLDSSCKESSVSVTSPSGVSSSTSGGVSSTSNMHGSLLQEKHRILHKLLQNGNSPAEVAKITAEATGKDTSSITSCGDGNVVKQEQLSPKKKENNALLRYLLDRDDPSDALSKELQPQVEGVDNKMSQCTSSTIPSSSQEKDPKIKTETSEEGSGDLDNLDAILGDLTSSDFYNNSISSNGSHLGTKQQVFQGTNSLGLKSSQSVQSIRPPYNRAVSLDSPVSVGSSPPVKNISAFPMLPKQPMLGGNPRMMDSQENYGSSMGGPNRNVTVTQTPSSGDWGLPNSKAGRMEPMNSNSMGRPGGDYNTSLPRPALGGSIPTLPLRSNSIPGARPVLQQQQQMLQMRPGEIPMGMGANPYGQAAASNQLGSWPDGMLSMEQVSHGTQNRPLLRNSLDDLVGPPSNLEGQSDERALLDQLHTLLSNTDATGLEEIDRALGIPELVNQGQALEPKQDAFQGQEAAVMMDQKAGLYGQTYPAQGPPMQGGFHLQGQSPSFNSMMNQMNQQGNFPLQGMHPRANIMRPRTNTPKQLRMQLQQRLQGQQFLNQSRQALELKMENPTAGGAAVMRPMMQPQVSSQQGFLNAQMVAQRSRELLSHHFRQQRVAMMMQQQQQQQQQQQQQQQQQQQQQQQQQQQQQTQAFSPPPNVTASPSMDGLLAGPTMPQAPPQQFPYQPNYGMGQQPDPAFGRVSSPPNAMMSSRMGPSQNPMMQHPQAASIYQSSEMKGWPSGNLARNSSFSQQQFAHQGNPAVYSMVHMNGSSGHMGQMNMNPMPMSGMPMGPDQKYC
# [4] = tested on: transactivating tegument protein VP16 (Human herpesvirus 1), Gal4-VP16 luciferase reporter; assay: VP16 transactivation inhibitors, counter-screen for SRC3 inhibitor project, cell-based, luminescence, high throughput (AID 588794; in the data active = inhibition above about 30%); conditions: mammalian cells, VP16-driven luciferase reporter luminescence; at 3.6 µM; stronger effect = higher value
# [5] = StAR promoter reporter inhibitors, counter-screen for LRH-1 inverse agonist project, cell-based, luminescence, high throughput (AID 651611; in the data active = inhibition above about 28%); conditions: StAR promoter luciferase reporter counterscreen, at 3.6 µM, stronger effect = higher value
# [6] = biological target: Nuclear receptor subfamily 5 group A member 2 (Homo sapiens) (UniProt O00482); assay: LRH-1 (NR5A2) inverse agonists, retest, confirmation, cell-based, luminescence (AID 651613; in the data active = inhibition above about 42%;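 note: HEK293T cells co-transfected with LRH-1 and StAR promoter luciferase reporter; 0% = vehicle wells and 100% = parental cells lacking receptor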); conditions: cell-based LRH-1 luciferase reporter, inverse agonism; at 3.6 µM; stronger effect = higher value
# Nuclear receptor subfamily 5 group A member 2 (Homo sapiens), sequence (O00482 whole entry, looked up): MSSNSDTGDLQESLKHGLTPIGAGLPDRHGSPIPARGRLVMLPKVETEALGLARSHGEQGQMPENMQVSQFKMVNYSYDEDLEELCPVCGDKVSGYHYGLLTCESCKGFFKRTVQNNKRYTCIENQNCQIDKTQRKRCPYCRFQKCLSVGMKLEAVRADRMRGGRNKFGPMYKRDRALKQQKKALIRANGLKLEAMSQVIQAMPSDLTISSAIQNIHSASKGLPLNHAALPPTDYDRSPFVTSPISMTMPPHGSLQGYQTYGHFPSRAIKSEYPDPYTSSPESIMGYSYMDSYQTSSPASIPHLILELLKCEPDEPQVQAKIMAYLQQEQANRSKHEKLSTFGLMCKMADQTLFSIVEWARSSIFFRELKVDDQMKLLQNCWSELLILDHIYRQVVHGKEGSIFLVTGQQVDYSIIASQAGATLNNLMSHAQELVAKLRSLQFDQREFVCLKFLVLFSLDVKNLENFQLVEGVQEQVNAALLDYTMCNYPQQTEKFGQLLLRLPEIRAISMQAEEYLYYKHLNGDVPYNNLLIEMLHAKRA
# [7] = biological target: Steroidogenic factor 1 (Homo sapiens) (UniProt Q13285); assay: SF1 (NR5A1) inverse agonists, counter-screen for LRH-1 inverse agonist project, cell-based, luminescence, high throughput (AID 651614; in the data active = inhibition above about 44%;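 note: cells cotransfected with StAR promoter reporter and SF1 expression vector; 0% = vehicle on cells with receptor and 100% = vehicle on cells lacking receptor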); conditions: cell-based SF1 luciferase reporter, at 3.6 µM, stronger effect = higher value
# Steroidogenic factor 1 (Homo sapiens), sequence (Q13285 whole entry, looked up, the tested form may be a part): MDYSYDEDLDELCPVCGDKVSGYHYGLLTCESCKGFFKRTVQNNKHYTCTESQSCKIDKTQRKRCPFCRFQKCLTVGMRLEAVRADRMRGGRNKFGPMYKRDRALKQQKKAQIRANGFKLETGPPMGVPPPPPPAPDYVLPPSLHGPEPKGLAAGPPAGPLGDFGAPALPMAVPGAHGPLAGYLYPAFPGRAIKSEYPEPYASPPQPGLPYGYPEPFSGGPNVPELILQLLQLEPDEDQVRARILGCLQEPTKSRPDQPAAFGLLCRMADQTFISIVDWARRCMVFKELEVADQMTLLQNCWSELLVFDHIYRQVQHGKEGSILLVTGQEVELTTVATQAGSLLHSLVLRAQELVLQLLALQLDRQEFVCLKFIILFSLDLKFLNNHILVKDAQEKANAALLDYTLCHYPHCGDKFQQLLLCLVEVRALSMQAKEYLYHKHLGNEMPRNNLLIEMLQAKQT
# [8] = VP16 transactivation reporter inhibitors, counter-screen for LRH-1 inverse agonist project, cell-based, luminescence, high throughput (AID 651615; in the data active = inhibition above about 33%); conditions: Gal4-VP16 luciferase reporter cells, at 3.6 µM, stronger effect = higher value
# [9] = tested on: transactivating tegument protein VP16 (Human herpesvirus 1); assay: VP16 transactivation reporter inhibitors, counter-screen for SRC2 inhibitor project, cell-based, luminescence, single concentration (AID 652007; in the data active = inhibition above about 36%); conditions: cell-based VP16 transactivation luciferase reporter, at 8.9 µM, stronger effect = higher value
# [10] = biological target: Nuclear receptor coactivator 2 (Homo sapiens) (UniProt Q15596); assay: SRC2 coactivator transcriptional activity inhibitors, confirmation, cell-based, luminescence, HEK293, triplicate (AID 652008;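 active = mean inhibition above 46.5%, the solvent-only control mean plus 3 SD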;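 note: 0% = DMSO-treated cells and 100% = Gossypol at 36 µM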); conditions: HEK293 GAL4-SRC2 luciferase reporter, at 8.9 µM, stronger effect = higher value
# [11] = biological target: Receptor-interacting serine/threonine-protein kinase 2 (Homo sapiens) (UniProt O43353); assay: NOD2-RIPK2 binding disruptors, retest, confirmation, fluorescence, CHO cells, BLA complementation, triplicate (AID 624370;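 active = mean inhibition across replicates above a set limit taken from the earlier primary screen, cut at about 21% in these data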;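 note: 0% = DMSO-only wells and the high end = clavulanate BLA-blocked wells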); conditions: CCF4 FRET, at 4.98 µM, stronger effect = higher value
# Receptor-interacting serine/threonine-protein kinase 2 (Homo sapiens), sequence (O43353 whole entry, looked up): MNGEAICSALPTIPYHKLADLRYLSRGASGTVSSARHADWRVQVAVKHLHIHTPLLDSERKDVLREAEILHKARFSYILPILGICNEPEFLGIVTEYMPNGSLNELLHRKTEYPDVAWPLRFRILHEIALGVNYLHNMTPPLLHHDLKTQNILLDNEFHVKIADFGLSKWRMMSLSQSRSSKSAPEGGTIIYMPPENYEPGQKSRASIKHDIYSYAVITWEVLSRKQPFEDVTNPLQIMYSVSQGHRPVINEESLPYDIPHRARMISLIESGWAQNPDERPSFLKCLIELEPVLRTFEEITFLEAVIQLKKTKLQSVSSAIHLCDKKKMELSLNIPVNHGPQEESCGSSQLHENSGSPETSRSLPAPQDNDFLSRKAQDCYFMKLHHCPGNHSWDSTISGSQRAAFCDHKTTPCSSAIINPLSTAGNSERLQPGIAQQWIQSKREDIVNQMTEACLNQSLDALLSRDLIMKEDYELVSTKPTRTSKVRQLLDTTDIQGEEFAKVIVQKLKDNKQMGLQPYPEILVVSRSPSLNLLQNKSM
# [12] = beta-lactamase reporter inhibitors in CHO cells, confirmation, artefact control for NOD2-RIPK2 interaction inhibitor project, cell-based, CHO-K1 CMV-bla, CCF4 FRET, fluorescence (AID 624371;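 active = mean inhibition above the low-control mean inhibition plus three low-control SD, cut at about 11% in these data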;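 note: 0% = DMSO only wells and 100% = clavulanate high control wells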); conditions: CCF4 FRET ratio, counterscreen, at 4.98 µM, stronger effect = higher value
# [13] = biological target: Photoreceptor-specific nuclear receptor (Homo sapiens) (UniProt Q9Y5X4); assay: NR2E3 agonist confirmation in cells, cell-based, luminescence, CHO-S two-hybrid (AID 624378;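 active = average inhibition above a cutoff equal to the mean inhibition of all tested compounds plus one SD, cut at about 70% in these data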;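 note: 0% = DMSO in NR2E3 cells and 100% = DMSO in cells lacking NR2E3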); conditions: CHO-S mammalian two-hybrid NR2E3-NCOR, luciferase luminescence; at 3.98 µM; stronger effect = higher value
# Photoreceptor-specific nuclear receptor (Homo sapiens), sequence (Q9Y5X4 whole entry, looked up, the tested form may be a part): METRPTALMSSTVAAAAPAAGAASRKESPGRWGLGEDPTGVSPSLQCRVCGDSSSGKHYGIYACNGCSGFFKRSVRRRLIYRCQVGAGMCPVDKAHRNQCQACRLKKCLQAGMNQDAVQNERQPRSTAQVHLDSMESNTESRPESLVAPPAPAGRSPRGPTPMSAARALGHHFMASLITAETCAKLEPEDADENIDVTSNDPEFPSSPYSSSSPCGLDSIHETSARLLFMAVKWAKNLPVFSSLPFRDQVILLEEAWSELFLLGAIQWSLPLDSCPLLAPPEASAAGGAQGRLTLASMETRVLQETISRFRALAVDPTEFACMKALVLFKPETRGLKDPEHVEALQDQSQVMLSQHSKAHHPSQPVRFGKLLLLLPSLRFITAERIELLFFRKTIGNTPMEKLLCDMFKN
# [14] = GAL4-VP16 reporter modulators, confirmation, counter-screen for NR2E3 agonist project, cell-based, luminescence, CHO-S, high throughput (AID 624379;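 active = mean inhibition above a cutoff equal to the average over all tested compounds plus one standard deviation, cut at about 70% in these data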;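 note: 0% = DMSO with VP16-transfected cells and 100% = DMSO with cells lacking VP16; higher means less reporter light so more repression of VP16 activity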); conditions: CHO-S GAL4-VP16 luciferase reporter, at 3.98 µM, stronger effect = higher value
compound,measurement,setting,value
COc1cccc2cc(-c3cc(=O)oc4ccc(OC(=O)N(C)C)cc34)oc12,inhibition,[1],-17.6%
same,inhibition,[2],-14.6%
CCCCn1nnnc1C(CCSC)N1CCC(n2c(=O)[nH]c3ccccc32)CC1 (stereo not drawn),inhibition,[1],-63.4%
same,inhibition,[2],6.98%
CCC(C)(C)n1nnnc1CN1CCC(n2c(C)nc3cc(C(F)(F)F)ccc32)CC1,inhibition,[1],17.3%
same,inhibition,[2],-2.08%
C1=NCCc2c1[nH]c1ccccc21,inhibition,[3],27.8%
same,inhibition,[4],-13.4%
same,inhibition,[5],14.4%
same,inhibition,[6],50.2% (active)
same,inhibition,[7],44.8% (active)
same,inhibition,[8],-11.6%
Cc1cccc(-n2c(C)nc3ccccc3c2=O)c1C,inhibition,[1],2%
same,inhibition,[2],9.3%
CCCCC(CC)COCCCN=Cc1c(O)[nH]c(=S)[nH]c1=O (stereo not drawn),inhibition,[1],29.9%
same,inhibition,[2],17.5%
CN1C2CCC1/C(=C/c1ccccn1)C(=O)/C2=C\c1ccccn1,inhibition,[3],-0.02%
same,inhibition,[4],80.8% (active)
same,inhibition,[9],75% (active)
same,inhibition,[10],70.9% (active)
CCCOC(=O)c1ccc(-[n+]2c(-c3ccccc3)cc(-c3ccccc3)cc2-c2ccccc2)cc1,inhibition,[3],44.1% (active)
same,inhibition,[4],65.5% (active)
same,inhibition,[5],64.9% (active)
same,inhibition,[6],110% (active)
same,inhibition,[7],88.8% (active)
same,inhibition,[8],96.6% (active)
same,inhibition,[9],31.1%
same,inhibition,[10],31.8%
O=c1[nH]c2ccccc2n1C1CCN(C(c2cccs2)c2nnnn2-c2ccc3c(c2)OCCO3)CC1 (stereo not drawn),inhibition,[1],-26.2%
same,inhibition,[2],25.5% (active)
c1ccc(-c2[nH]c(-c3ccccc3)[n+](CC3CO3)c2-c2ccccc2)cc1 (stereo not drawn),inhibition,[3],13.4%
same,inhibition,[4],-0.66%
same,inhibition,[9],22.1%
same,inhibition,[10],30.2%
CC(C)CNc1c2c(nc3ccccc13)CCC2,inhibition,[1],7.81%
same,inhibition,[2],17.3%
CCCCn1nnnc1C(CCc1ccccc1)N1CCC(n2c(=O)[nH]c3ccccc32)CC1 (stereo not drawn),inhibition,[1],-23.9%
same,inhibition,[2],7.75%
CC(C)c1oc(=O)cc2c1[C@@H](O)[C@H]1OC(=O)[C@@]3(C)C[C@@H](O)[C@@H](O)[C@@]2(C)C13 (stereo partly drawn),inhibition,[3],79.4% (active)
same,inhibition,[4],67.4% (active)
same,inhibition,[5],84.4% (active)
same,inhibition,[6],104% (active)
same,inhibition,[7],90% (active)
same,inhibition,[8],77.4% (active)
same,inhibition,[9],8.02%
same,inhibition,[10],13.1%
CC(C)(O)/C=C/C(=O)C(C)(O)C1C(O)CC2(C)C3CC=C4C(C=C(O)C(=O)C4(C)C)C3(C)C(=O)CC12C (stereo not drawn),inhibition,[3],70.1% (active)
same,inhibition,[4],74% (active)
same,inhibition,[5],66% (active)
same,inhibition,[6],79.3% (active)
same,inhibition,[7],78.9% (active)
same,inhibition,[8],86.1% (active)
same,inhibition,[9],62.2% (active)
same,inhibition,[10],96.5% (active)
COC(=O)C1=C(c2ccc(-c3ccccc3)c(F)c2)C[C@@H]2CC[C@H]1N2C(=O)N1CCCCC1,inhibition,[3],18.3%
same,inhibition,[4],39% (active)
same,inhibition,[9],19.5%
same,inhibition,[10],35.4%
CCN(CC)C(=O)c1ccc(NC(=O)c2cccc(S(=O)(=O)N3CCN(Cc4ccccc4)CC3)c2)cc1,inhibition,[1],-1.69%
same,inhibition,[2],20.8%
COc1ccc(-n2nnnc2C(CCSC)N2CCC(n3c(=O)[nH]c4ccccc43)CC2)cc1 (stereo not drawn),inhibition,[1],-13.8%
same,inhibition,[2],-1.55%
COc1ccc(C(c2nnnn2Cc2ccccc2)N2CCC(n3c(=O)[nH]c4ccccc43)CC2)cc1 (stereo not drawn),inhibition,[1],-42.8%
same,inhibition,[2],-11.4%
CCC(c1nnnn1Cc1ccccc1)N1CCC(n2c(=O)[nH]c3ccccc32)CC1 (stereo not drawn),inhibition,[1],-50.1%
same,inhibition,[2],0.59%
COC(=O)C[C@]1(C(=O)OC)CN(C#N)N(c2ccc(Cl)cc2)C12c1ccccc1-c1ccccc12,inhibition,[3],17.7%
same,inhibition,[4],63.2% (active)
same,inhibition,[5],34.7% (active)
same,inhibition,[6],61.1% (active)
same,inhibition,[7],58.2% (active)
same,inhibition,[8],69.2% (active)
CC(=O)OC1C2(CC3N4C(=O)C5(CO)SSC4(CC31O)C(=O)N5C)OC(C)C(C)(C)C2=O (stereo not drawn),inhibition,[3],95.9% (active)
same,inhibition,[4],94.1% (active)
same,inhibition,[11],41.9% (active)
same,inhibition,[12],0.4%
same,inhibition,[13],98.8% (active)
same,inhibition,[14],99.1% (active)
same,inhibition,[5],96.3% (active)
same,inhibition,[6],110% (active)
same,inhibition,[7],98.4% (active)
same,inhibition,[8],97.4% (active)
COC(=O)C1=C(c2ccc(-c3ccccc3)c(F)c2)C[C@@H]2CC[C@H]1N2C(=O)NC1CC1,inhibition,[1],15.1%
same,inhibition,[2],25.6% (active)
C[C@H]1CCC[C@H](O)CCCCCc2cc(O)cc(O)c2C(=O)O1,inhibition,[1],-4.86%
same,inhibition,[2],15.5%
COc1ccc(-n2nnnc2C(c2cccs2)N2CCC(n3c(=O)[nH]c4ccccc43)CC2)cc1 (stereo not drawn),inhibition,[1],-25.6%
same,inhibition,[2],-13.5%
COC(=O)c1ccc(NC(=O)CSc2nc3ccc(N4C(=O)C5C6C=CC(C6)C5C4=O)cc3s2)cc1 (stereo not drawn),inhibition,[3],-22.8%
same,inhibition,[4],-0.23%
same,inhibition,[9],24.8%
same,inhibition,[10],-3.51%
COc1ccc2c(c1)/C(=C/c1cnc[nH]1)C(=O)N2,inhibition,[1],13.1%
same,inhibition,[2],19%
same,inhibition,[5],59.4% (active)
same,inhibition,[6],85.8% (active)
same,inhibition,[7],72.9% (active)
same,inhibition,[8],11.2%
